Among all 5,500 compounds or so, about 2,000 (36%) were called active. Roughly 18% stayed inconclusive and do not appear here. Rule as the data show it: active = normalized growth mostly below about 0.91 (no sharp cut-off); inconclusive = no clear call, values can overlap the other calls; inactive = mostly above about 0.92. Some of the results follow.
Experiment: chemical genetic growth profiling, strain panel (AID 1159580);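 also: tested at 20 µM; growth read once vehicle control cultures reached saturation at 30 °C; 1 = growth at the plate median or of vehicle wells; lower values mean less growth of the strain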
Conditions: growth OD

Measured: normalized growth

COc1cc(OC)c2c(=O)c(-c3ccccc3)c(C)oc2c1OC
inactive: S. cerevisiae deletion strains, locus YJR043C, strain POL32, stronger effect = lower value 1.01 | S. cerevisiae deletion strains, locus YJR075W, strain HOC1, stronger effect = lower value 1.02 | S. cerevisiae deletion strains, locus YKL009W, strain mrt4, stronger effect = lower value 1 | S. cerevisiae deletion strains, locus YKL068W, stronger effect = lower value 1 | S. cerevisiae deletion strains, locus YKL085W, strain MDH1 (second series), stronger effect = lower value 0.996 | S. cerevisiae deletion strains, locus YKL085W, strain MDH1, stronger effect = lower value 0.996 | S. cerevisiae deletion strains, locus YKL160W, strain elf1, stronger effect = lower value 1 | S. cerevisiae deletion strains, locus YKL190W, strain CNB1, stronger effect = lower value 1.01 | S. cerevisiae deletion strains, locus YKR001C, strain vps1, stronger effect = lower value 0.993 | S. cerevisiae deletion strains, locus YKR026C, strain gcn3, stronger effect = lower value 0.966 | S. cerevisiae deletion strains, locus YKR091W, strain srl3, stronger effect = lower value 0.962 | S. cerevisiae deletion strains, locus YLL001W, strain dnm1, stronger effect = lower value 1.01 | S. cerevisiae deletion strains, locus YLL026W, stronger effect = lower value 0.984 | S. cerevisiae deletion strains, locus YLL041C, strain sdh2, stronger effect = lower value 1 | S. cerevisiae deletion strains, locus YLR027C, strain aat2, stronger effect = lower value 0.982 | S. cerevisiae deletion strains, locus YLR039C, strain RIC1, stronger effect = lower value 0.984 | S. cerevisiae deletion strains, locus YLR058C, strain SHM2, stronger effect = lower value 1.01 | S. cerevisiae deletion strains, locus YLR102C, strain apc9, stronger effect = lower value 0.999 | S. cerevisiae deletion strains, locus YLR221C, strain rsa3, stronger effect = lower value 0.957 | S. cerevisiae deletion strains, locus YLR258W, strain gsy2, stronger effect = lower value 0.987 | S. cerevisiae deletion strains, locus YLR262C, strain YPT6 (second series), stronger effect = lower value 0.951 | S. cerevisiae deletion strains, locus YLR262C, strain YPT6, stronger effect = lower value 0.989 | S. cerevisiae deletion strains, locus YLR268W, strain sec22, stronger effect = lower value 0.972 | S. cerevisiae deletion strains, locus YLR320W, strain mms22, stronger effect = lower value 0.984 | S. cerevisiae deletion strains, locus YLR330W, strain CHS5, stronger effect = lower value 1.01 | S. cerevisiae deletion strains, locus YLR342W, strain FKS1 (second series), stronger effect = lower value 1.01 | S. cerevisiae deletion strains, locus YLR342W, strain FKS1, stronger effect = lower value 0.956 | S. cerevisiae deletion strains, locus YLR357W, strain rsc2, stronger effect = lower value 0.986 | S. cerevisiae deletion strains, locus YLR370C, strain arc18, stronger effect = lower value 0.977 | S. cerevisiae deletion strains, locus YLR371W, strain rom2, stronger effect = lower value 1 | S. cerevisiae deletion strains, locus YLR384C, strain iki3, stronger effect = lower value 0.98 | S. cerevisiae deletion strains, locus YLR418C, strain cdc73, stronger effect = lower value 1.03 | S. cerevisiae deletion strains, locus YML016C, strain PPZ1, stronger effect = lower value 1.01 | S. cerevisiae deletion strains, locus YML032C, strain rad52, stronger effect = lower value 0.997 | S. cerevisiae deletion strains, locus YML120C, strain ndi1, stronger effect = lower value 0.973 | S. cerevisiae deletion strains, locus YML124C, strain tub3, stronger effect = lower value 0.989 | S. cerevisiae deletion strains, locus YMR058W, strain fet3, stronger effect = lower value 0.988 | S. cerevisiae deletion strains, locus YMR078C, strain ctf18, stronger effect = lower value 0.99 | S. cerevisiae deletion strains, locus YMR125W, strain sto1, stronger effect = lower value 0.981 | S. cerevisiae deletion strains, locus YMR129W, stronger effect = lower value 0.972 | S. cerevisiae deletion strains, locus YMR205C, strain PFK2, stronger effect = lower value 0.95 | S. cerevisiae deletion strains, locus YMR223W, strain ubp8, stronger effect = lower value 0.996 | S. cerevisiae deletion strains, locus YMR231W, strain pep5, stronger effect = lower value 0.992 | S. cerevisiae deletion strains, locus YMR263W, strain SAP30, stronger effect = lower value 1.02 | S. cerevisiae deletion strains, locus YMR307W, strain GAS1, stronger effect = lower value 1.02 | S. cerevisiae deletion strains, locus YNL067W, strain RPL9B, stronger effect = lower value 1.02 | S. cerevisiae deletion strains, locus YNL071W, strain lat1, stronger effect = lower value 0.984 | S. cerevisiae deletion strains, locus YNL128W, strain TEP1, stronger effect = lower value 1.04 | S. cerevisiae deletion strains, locus YNL153C, strain GIM3, stronger effect = lower value 1.01 | S. cerevisiae deletion strains, locus YNL209W, strain ssb2, stronger effect = lower value 0.982 | S. cerevisiae deletion strains, locus YNL233W, strain BNI4, stronger effect = lower value 1 | S. cerevisiae deletion strains, locus YNL248C, strain rpa49, stronger effect = lower value 1.01 | S. cerevisiae deletion strains, locus YNL250W, strain rad50, stronger effect = lower value 0.994 | S. cerevisiae deletion strains, locus YNL271C, strain bni1, stronger effect = lower value 1 | S. cerevisiae deletion strains, locus YNL298W, strain CLA4, stronger effect = lower value 1.01 | S. cerevisiae deletion strains, locus YNL307C, strain MCK1, stronger effect = lower value 0.978 | S. cerevisiae deletion strains, locus YNL322C, strain KRE1 (second series), stronger effect = lower value 0.979 | S. cerevisiae deletion strains, locus YNL322C, strain KRE1, stronger effect = lower value 1.01 | S. cerevisiae deletion strains, locus YNR049C, strain mso1, stronger effect = lower value 0.976 | S. cerevisiae deletion strains, locus YNR052C, strain pop2, stronger effect = lower value 1.01 | S. cerevisiae deletion strains, locus YOL006C, strain TOP1, stronger effect = lower value 1.02 | S. cerevisiae deletion strains, locus YOL012C, strain htz1 0.978 | S. cerevisiae deletion strains, locus YOL147C, strain pex11, stronger effect = lower value 0.992 | S. cerevisiae deletion strains, locus YOR001W, strain rrp6, stronger effect = lower value 1.01 | S. cerevisiae deletion strains, locus YOR061W, strain CKA2, stronger effect = lower value 1.01 | S. cerevisiae deletion strains, locus YOR069W, strain VPS5, stronger effect = lower value 1 | S. cerevisiae deletion strains, locus YOR070C, strain gyp1, stronger effect = lower value 0.987 | S. cerevisiae deletion strains, locus YOR080W, strain dia2, stronger effect = lower value 0.989 | S. cerevisiae deletion strains, locus YOR083W, strain WHI5, stronger effect = lower value 1.01 | S. cerevisiae deletion strains, locus YOR106W, strain vam3, stronger effect = lower value 0.994 | S. cerevisiae deletion strains, locus YOR136W, strain idh2, stronger effect = lower value 0.993 | S. cerevisiae deletion strains, locus YOR144C, strain elg1, stronger effect = lower value 0.999 | S. cerevisiae deletion strains, locus YOR184W, strain ser1, stronger effect = lower value 0.999 | S. cerevisiae deletion strains, locus YOR265W, strain rbl2, stronger effect = lower value 0.987 | S. cerevisiae deletion strains, locus YOR270C, strain vph1, stronger effect = lower value 0.989 | S. cerevisiae deletion strains, locus YOR290C, strain snf2, stronger effect = lower value 0.933 | S. cerevisiae deletion strains, locus YOR316C, strain cot1, stronger effect = lower value 1 | S. cerevisiae deletion strains, locus YPL051W, strain arl3, stronger effect = lower value 1 | S. cerevisiae deletion strains, locus YPL055C, strain LGE1, stronger effect = lower value 1.04 | S. cerevisiae deletion strains, locus YPL078C, strain atp4, stronger effect = lower value 0.995 | S. cerevisiae deletion strains, locus YPL106C, strain sse1, stronger effect = lower value 0.942 | S. cerevisiae deletion strains, locus YPL240C, strain hsp82, stronger effect = lower value 0.983 | S. cerevisiae deletion strains, locus YPL241C, strain CIN2, stronger effect = lower value 1.01 | S. cerevisiae deletion strains, locus YPR119W, strain clb2, stronger effect = lower value 0.99 | S. cerevisiae deletion strains, locus YPR141C, strain kar3, stronger effect = lower value 1 | S. cerevisiae deletion strains, locus YPR163C, strain tif3, stronger effect = lower value 0.992 | S. cerevisiae deletion strains, locus YPR167C, strain met16, stronger effect = lower value 1 | S. cerevisiae deletion strains, strain wtn01, stronger effect = lower value 0.997 | S. cerevisiae strains, strain wild type, stronger effect = lower value 1.02
